# Screens as filed in PubChem.
# In the library only some 2.2% were active in any assay of this set; here they are far more common.
# CHT PAM = CHT positive allosteric modulators, primary screen, cell-based, membrane potential dye, choline EC20; High affinity choline transporter 1 (Homo sapiens), Q9GZV3; CHT-expressing cells; active compounds read high; LV-AA mutant CHT in HEK293 cells; B-score at 10 µM; 310,000 tested, 0.49% active; AID 488977, 2010;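 active means initial fluorescence not abnormally high and integrated response B-score, plate-corrected, over 3 SD above library mean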
# Target sequence (Q9GZV3 whole entry, looked up): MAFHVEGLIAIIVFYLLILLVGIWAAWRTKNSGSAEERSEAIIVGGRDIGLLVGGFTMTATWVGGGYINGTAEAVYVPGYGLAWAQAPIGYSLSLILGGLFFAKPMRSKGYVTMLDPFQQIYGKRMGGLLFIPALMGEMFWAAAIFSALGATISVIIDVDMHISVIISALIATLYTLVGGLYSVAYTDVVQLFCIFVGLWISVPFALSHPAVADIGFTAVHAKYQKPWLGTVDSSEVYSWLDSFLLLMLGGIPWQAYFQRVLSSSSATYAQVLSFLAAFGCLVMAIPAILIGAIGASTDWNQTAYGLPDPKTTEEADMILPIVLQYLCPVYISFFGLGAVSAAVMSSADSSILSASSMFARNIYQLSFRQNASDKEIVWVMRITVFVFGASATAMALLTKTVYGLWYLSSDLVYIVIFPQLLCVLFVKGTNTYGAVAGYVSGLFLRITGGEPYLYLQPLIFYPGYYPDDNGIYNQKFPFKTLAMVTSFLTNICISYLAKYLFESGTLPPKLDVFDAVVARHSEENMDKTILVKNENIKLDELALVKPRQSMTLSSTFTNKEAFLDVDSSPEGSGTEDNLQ
# HIF act = HIF pathway transcriptional activators, primary screen, cell-based, U2OS HRE-luciferase, luminescence | U2OS HRE-luciferase reporter; normalized: DMSO 0%, desferrioxamine 100% | activation, % at 7.5 µM (by protocol) | AID 1910, 2009 | 300,000 tested, 0.32% active;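 active means mean activation of at least 10% of the iron chelator positive control signal, with at least half of replicates also reaching 10%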
# CHT block = inhibitors of human choline transporter CHT. High affinity choline transporter 1 (Homo sapiens), Q9GZV3. CHT-expressing cells, membrane potential dye, choline response; active compounds read low. B-score at 10 µM. 310,000 tested, 0.86% active. AID 488975, 2010;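 active means B-score over 3 SD under the library average, and starting fluorescence ratio not unusually high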;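 further: choline stimulus applied at its EC90 after an EC20 pre-addition; B-score computed on integrated fluorescence ratio after choline addition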
# AI-2 QS modul = Vibrio harveyi AI-2 quorum sensing modulators, primary screen, JMH597 strain, luminescence/OD600 ratio. activity change, % at 7.5 µM. Vibrio harveyi JMH597 AI-2 luminescence/OD600 ratio, 9 h; active compounds read low; strain lacks LuxN and CqsS sensors; 0 = neutral-control median. 300,000 tested, 0.4% active; in the data active means activity change below about -75%, passing the limit was not always enough;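 further: luminescence divided by OD600 gain over 9 h not by final OD600 alone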
# Platelet DG rel = inhibitors of platelet dense granule secretion, primary screen, cell-based, MLPCN, human platelets | human platelet-rich plasma, SFLLRN dense granule ATP release, luminescence | 300,000 tested, 0.22% active | inhibition, %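 (compounds screened at 7.5 µM in platelet-rich plasma)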;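 active means mean replicate score, as percent of positive control, at or above 50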
# VLA-4 inh = inhibition in human VLA-4 binding assay, primary screen, VLA-4 allosteric modulator project, MLPCN library, flow cytometry, VLA-4 expressing cells; Integrin alpha-4 (Homo sapiens), P13612; ligand binding flow cytometry; inhibition, % (about 7 µM as worked out from the volumes in the protocol); 330,000 tested, 0.2% active; AID 2557, 2010; in the data active means inhibition above about 50%
# VLA-4 allo CP = retest of VLA-4 allosteric modulators, confirmation, cell-based, cherry-picked plates, U937, HUTS-21 LIBS antibody. shares compounds with VLA-4 inh. U937 cells, HUTS-21 LIBS mAb binding, flow cytometry; LDV ligand present at threefold Kd. inhibition, % at 6.7 µM. 1,300 tested, 2% active; in the data active means inhibition above about 40%;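 further: 0% = ligand without compound and 100% = no ligand background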
# * marks the source's active call; other numbers are inactive results; i = inactive; nt = not tested or not shown; ! = not active in a repeat.
SMILES,CHT PAM,HIF act,CHT block,AI-2 QS modul,Platelet DG rel,VLA-4 inh,VLA-4 allo CP
O=C(CSc1nnc(CNC(=O)c2c(F)cccc2F)o1)Nc1ccc2c(c1)OCCO2,i,0,i,-23,2,-2,nt
COc1ccc(S(=O)(=O)NCC(=O)O)cc1C(=O)NC1CCCCC1,i,1,i,4,8,41,-7
NC(=O)C1(N2CCCCC2)CCN(C(=S)Nc2ccccc2)CC1,i,0,i,15,-7,14,nt
COc1cc2c(cc1NC(=O)c1ccc(C(C)(C)C)cc1)CCCC2,i,-5,i,22,-3,82*,15
O=C(NC1CCCC1)C(=O)N(c1ccccc1F)C(C(=O)NCC1CCCO1)c1cccs1 (centres undefined),i,0,i,12,-2,-3,nt
CCOc1ccc(CN(CCO)CCO)cc1[N+](=O)[O-],i,0,i,12,1,90*,2
O=C(Oc1ccc2ccc(=O)oc2c1)c1ccco1,i,1,i,7,-4,-2,nt
Cc1ccc(N2CC(C(=O)N3CCCCC3)CC2=O)cc1C (centres undefined),i,0,i,22,30,-3,nt
COC(=O)c1cn(CC(=O)Nc2ccccc2C)c2ccccc12,i,0,i,1,3,21,4
O=C(Nc1ccccc1)Nc1ccncc1,i,0,i,19,3,62*,-10
CC1CCC(NC(=O)Cn2c(=O)oc3ccccc32)CC1 (centres undefined),i,0,i,8,16,-15,0
COCCn1c(C)cc(C(=O)CN2C(=O)NC3(CCCCCC3)C2=O)c1C,nt,nt,nt,nt,nt,9,nt
COc1ccc(N(CC(=O)Nc2cc(Cl)ccc2OC)S(=O)(=O)c2c(C)[nH]c(=O)[nH]c2=O)cc1,i,1,i,13,-10,0,-5
CC(Oc1cc2oc(=O)c3c(c2cc1Cl)CCC3)C(=O)NC1CC(C)(C)NC(C)(C)C1 (centres undefined),i,-2,i,10,-5,12,nt
O=C(NCC1CCCO1)c1ccc(NC(=O)c2ccc([N+](=O)[O-])cc2)cc1 (centres undefined),i,0,i,31,4,8,nt
N/C(=N\NS(=O)(=O)c1ccc(Cl)cc1)c1ccccn1,i,3,i,8,4,-3,nt
CC[C@@H]1C=C(C(=O)O)[C@H](c2ccc(C)cc2)N1S(=O)(=O)c1ccc(C)cc1,nt,nt,nt,nt,nt,36,0
O=C(NCCc1ccccc1)c1ccc2nc(N3CCOCC3)sc2c1,i,1,i,16,-24,-18,10
Cc1nc2ccccc2c2c1CC(C(C)(Cl)Br)O2 (centres undefined),i,0,i,7,-1,9,nt
Cc1cccc(N2CCN(C(=O)c3ccc(Cl)c(NC4=NC5CS(=O)(=O)CC5S4)c3)CC2C)c1 (centres undefined),i,0,i,22,-2,-14,-6
C[C@H]1COC(=O)[C@H](Cc2ccc(F)cc2)C/C=C\C[C@H](CC(=O)N(CCO)Cc2ccccc2)C(=O)N1,nt,nt,nt,nt,nt,113*,6
Cc1ccc(S(=O)(=O)N2[C@@H](c3ccc(C(C)(C)C)cc3)C(C(=O)O)=CC[C@H]2c2cccs2)cc1,nt,nt,nt,nt,nt,60*,2
C/C(CC(=O)Nc1ccc(Cl)cc1)=N\NC(=O)C(=O)N1CCCCC1,i,nt,i,19,nt,13,nt
COC(=O)c1c(NC(=O)C(C)(C)C)sc2c1CCN(Cc1ccccc1)C2,i,0,i,1,-3,-13,nt
CC(C)C(=O)Nc1nnc(S(=O)(=O)N2CCCc3ccccc32)s1,i,0,i,-1,-10,51*,3
SMILES,CHT PAM,HIF act,CHT block,AI-2 QS modul,Platelet DG rel,VLA-4 inh,VLA-4 allo CP
COc1ccc(CNC(=O)[C@@H](NC(=O)C2CCN(C(=O)[C@@H](N)Cc3ccccc3)CC2)C(C)C)cc1,i,0,i,10,0,-1,nt
N#Cc1nc(-c2ccc(F)cc2)oc1NCCN1CCOCC1,i,0,i,7,-26,-10,nt
COc1ccc(NC(=O)C(=O)Nc2cccc3ccccc23)c(OC)c1,i,1,i,nt,-1,10,nt
O=C(c1cc(Br)c[nH]1)N1CCSCC1,i,0,i,14,-3,19,nt
O=C1S/C(=C\c2ccc(Cl)cc2)C(=O)N1CCn1cnnn1,i,0,i,14,1,2,nt
COc1cc2nc(NC(=O)c3ccc(F)cc3Cl)sc(=O)c2cc1OC,i,-1,i,20,6,-1,nt
COc1ccc([C@H]2C(C(=O)O)=C[C@@H](C(C)(C)C)N2S(=O)(=O)c2ccc(C)cc2)cc1OC,nt,nt,nt,nt,nt,40,1
O=C(c1cc(-c2cccs2)nc2ccccc12)N1CCN(S(=O)(=O)c2ccccc2)CC1,i,0,i,0,-1,13,-13
Cc1csc2ncnc(N3CCN(C(=S)Nc4ccc(C(F)(F)F)cc4)CC3)c12,i,0,i,-3,-24,1,nt
CCCN(CC(=O)Nc1cc(Cl)ccc1Cl)C(=O)/C=C/c1cc(OC)ccc1OC,nt,nt,nt,nt,nt,3,nt
Cc1ccc(SCc2nc(N)nc(Nc3ccccc3C)n2)cc1C,i,0,i,5,-2,54*,-6
Cc1ccccc1Oc1ccc(NC(=O)C2CC=CCC2C(=O)O)cc1 (centres undefined),i,0,i,-58,-7,54*,5
COc1cc(CNCCNC(=O)c2cccs2)cc(OC)c1OC,i,1,i,16,-2,22,nt
COc1ccc(CNCCNC(=O)c2cccs2)cc1OC,i,1,i,0,-4,65*,0
CCCn1cc(S(=O)(=O)c2ccc(OC)cc2)c(=O)c2cc(OC)ccc21,i,-1,i,-5,-15,-9,nt
COc1ccc(N2CCN(C(=O)c3ccc4ccccc4n3)CC2)cc1,i,0,i,3,0,41,7
